# Where “and” joins values, the source holds several entries; their conditions need not be identical. Equal entries are not always repeated. Records with an inconclusive call do not appear. Entries that show only a call come without a potency. Calls of active or inactive are those of the source. Calls come from the whole dose curve; as a rule, active = well fitted inhibition curve with a large enough effect in the repeat runs; inconclusive = weak or mixed curves; inactive = flat fitted curve, though single readings scatter.
# Assay: qHTS assay to identify small molecule HDAC inhibitors (AID 1259364); note: nearly all actives have a fitted effect of over 45% in size
# Details: HCT-116 HDAC-Glo I/II luminescence, 2 h; series mostly up to 92.4 µM
# From the text: U.S. Tox21 Program National Center for Advancing Translational Sciences [NCATS] NIH Chemical Genomics Center [NCGC] U.S. Environmental Protection Agency [EPA] National Institutes of Environmental Health Sciences [NIEHS] National Toxicology Program [NTP] U.S. Food and Drug Administration [FDA] Tox21 Assay Overview: Histone deacetylases (HDACs) are a group of epigenetic enzymes that regulate gene expression by histone deacetylation. HDACs are capable of introducing epigenetic modifications and such aberrations contribute to the onset and progression of several human diseases, thus making HDACs a popular therapeutic target. For identifying endogenous class I/II HDAC inhibitors a homogenous, luminogenic HDAC I/II cell based assay was used to measure the relative activity of class I and II HDACs from cells. Wild type HCT-116 cells were used to screen Tox21 libraries for identifying class I/II HDAC inhibitors.
# Tox21 Assay Protocol Summary: HCT-116 cells were dispensed at 1,500 per well in 5uL of culture medium into white solid bottom 1536-well plates (Greiner Bio-One, Monroe, NC) using a Multidrop Combi (Thermo Scientific, Waltham, MA) dispenser. The assay plates were incubated at 37 C and 5% CO2 for an overnight, and then 23nL of compounds dissolved in DMSO and positive control were transferred using a Pintool station (Wako, San Diego, CA). The assay plates were incubated at 37C and 5% CO2 for 2hr. After compound treatment, 4uL of HDAC-Glo reagent (Promega Corporation, Madison, WI) was added to each well of the assay plates using Flying Reagent Dispenser (FRD, Aurora Discovery, San Diego, CA) and incubated the assay plates at room temperature for 30min. The luminescence signal was quantified using a ViewLux plate reader (Perkin Elmer, Shelton, CT).
# Potency is the fitted concentration of half-maximal effect.
row,SMILES,Potency
1,CCC/C=C/C=O,inactive
2,CC/C=C\C/C=C\C/C=C\CCCCCCCC(=O)O,inactive
3,C=C[Si](OCCOC)(OCCOC)OCCOC,inactive
4,CC(C)(C)c1cccc(C(C)(C)C)c1O,inactive
5,O=C(O)CCCCCCCCCCCC(=O)O,30.1 µM (active) and 27.3 µM (active)
6,Cc1cccc(Nc2ccccc2C(=O)O)c1C,inactive
7,O=C(O)COCCN1CCN(C(c2ccccc2)c2ccc(Cl)cc2)CC1 (stereo not given),inactive
8,C=CCCCCCCCCCC,inactive
9,C1COCCN1,inactive
10,CC1=CC(C)(C)Nc2ccccc21,inactive
11,Nc1cc([N+](=O)[O-])ccc1C(=O)O,49.5 µM (active) and 27.3 µM (active)
12,COc1ccc(-c2coc3cc(O)cc(O)c3c2=O)cc1,21.9 µM (active) and 17.2 µM (active)
13,Cc1ccc2c(c1)C(=O)OC2=O,inactive
14,CC(C)[C@@H]1CC[C@@H](C)CC1=O,inactive
15,FC(F)(F)C(Cl)Br (stereo not given),inactive
16,c1ccc2ncccc2c1,inactive
17,O=Cc1ccccc1C=O,inactive
18,O=C(O)c1cc(=O)[nH]c(=O)[nH]1,inactive
19,C=C[C@H]1CN2CC[C@H]1C[C@@H]2[C@@H](O)c1ccnc2ccc(OC)cc12,inactive
20,COCCOCCOCCO,inactive

row,SMILES,Potency
1,Nc1ccc2c(O)cc(S(=O)(=O)O)cc2c1,inactive
2,COc1ccc(C(=O)c2ccccc2O)c(O)c1,inactive
3,Nc1cc(Cl)c(N)c(Cl)c1,inactive
4,CC(C)(Oc1ccc(Cl)cc1)C(=O)O,inactive
5,CCCCCCOCCOCCO,inactive
6,C=CC(C)(O)CCC=C(C)C (stereo not given),inactive
7,Cc1ccc(C(C)(C)C)c(O)c1,inactive
8,O=C(CCCN1CCC(O)(c2ccc(Cl)cc2)CC1)c1ccc(F)cc1,inactive
9,C=CCNCC=C,inactive
10,CCCCCC=O,inactive
11,c1ccc2c(c1)[nH]c1ccccc12,inactive
12,O=C(O)CCCC(=O)O,inactive
13,Cc1ccc(S(=O)(=O)O)cc1C,inactive
14,CC1(C)O[C@@H]2C[C@H]3[C@@H]4C[C@H](F)C5=CC(=O)C=C[C@]5(C)[C@@]4(F)[C@@H](O)C[C@]3(C)[C@]2(C(=O)CO)O1,inactive
15,CCO[Si](CCCNC(N)=O)(OCC)OCC,inactive
16,C=C[C@@]1(C)CC(=O)[C@]2(O)[C@@]3(C)[C@@H](O)CCC(C)(C)[C@@H]3[C@H](O)[C@H](OC(C)=O)[C@@]2(C)O1,inactive
17,C=C1C[C@H]2[C@@H]3C=C(C)C4=CC(=O)CC[C@]4(C)[C@H]3CC[C@]2(C)[C@@]1(OC(C)=O)C(C)=O,inactive
18,CC1(C)NC(=O)N(c2ccc([N+](=O)[O-])c(C(F)(F)F)c2)C1=O,inactive
19,COC(=O)c1ccc(C)cc1,inactive
20,CN(C)C,inactive

# — PubChem BioAssay (Tox21)
